Screens deposited in PubChem BioAssay by National Center for Advancing Translational Sciences (NCATS).
Most compounds without a hit are left out; they make up all but 8.1% or so of the library.
SW480 rereplic: inducers of DNA re-replication in SW480 colon cancer cells | AID 624297 | actives 1.8% (n = 340,000) | Potency, µM (titrated, usually from 46.1 µM), for the others: at the highest dose re-replication activation, usual class: activators | SW480 DNA re-replication, Hoechst DNA content imaging, 48 h; also: % of control where 0% means no effect; nearly all actives have a fitted effect of over 55% in size
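Quantitative HTS format with DMSO vehicle controls; 48 hr drug incubation at 37 C, then 40 min Hoechst staining and scanning imager measurement at 405 nm excitation.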
KB-3-1 tox: KB-3-1 parental cell cytotoxicity; KB-3-1 viability, CellTiter-Glo ATP luminescence, 72 h; Potency, µM (highest dose often 46.1 µM), actives largely listed as cytotoxic; actives 1.4% (n = 400,000); AID 1347075; also: % is scaled to controls: 0 for no effect and ±100 for the full control effect; nearly all actives have a fitted effect of over 60% in size
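KB-3-1 cells, DMEM (no phenol red) + 10% FBS; compound by pin transfer, 72 h, 37 °C. Readout: CellTiter-Glo luminescence after 10 min. Data normalized, curve-fitted.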
MCF10A rereplic: induces DNA re-replication in MCF 10a normal breast cells | MCF 10A DNA re-replication, Hoechst nuclear intensity, 48 h | Potency, µM (highest dose often 46.1 µM), without a hit: at the top dose activity, positive = re-replication, usual class: activators | actives 2.9% (n = 350,000) | AID 624296; also: % of control where 0% means no effect; nearly all actives have a fitted effect of over 50% in size
KB-V1 cytotox: KB-V1 MDR subline cytotoxicity; KB-V1 MDR cells viability, CellTiter-Glo, 72 h; actives 3.4% (n = 400,000); Potency, µM (titrated, usually from 46.1 µM), usual class: cytotoxic; also: % is scaled to controls: 0 for no effect and ±100 for the full control effect; nearly all actives have a fitted effect of over 60% in size
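qHTS viability screen in drug-selected KB-V1 MDR cells: 72 h compound treatment at 37 degrees C, ATP luminescence end point.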
ELG1 DNA repair: ELG1-dependent DNA repair inhibition | HEK293T ELG1-luciferase reporter, luminescence, 16 h; DNA damage induced by 5-fluorouridine | Potency, µM (highest dose often 46.1 µM), for the others: at the highest dose activity change, negative = inhibition, usual class: inhibitors | actives 2.3% (n = 330,000) | AID 504467; also: % is scaled to controls: 0 for no effect and ±100 for the full control effect; nearly all actives have a fitted effect of over 55% in size
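Overnight (16 hr) co-exposure of 2,000 cells/well to 5-fluorouridine and compound at 37 °C preceded detection. Luciferase was quantified via ONE-Glo luminescence; loss of signal denotes inhibition.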
Starred values were filed as active, the others as inactive; i = inactive; ? = inconclusive; · = no result shown; [ ] = another dose, or the depositor's remark. Calls follow the shape of the dose curve; as a rule, active = well fitted curve in the direction sought with a large enough effect; inconclusive = small, poorly fitted or top-dose-only effect, or another doubt; inactive = no such curve, though single readings can be large; an effect the other way counts as inactive or inconclusive. Potency is read from the fitted curve at half-maximal effect.

SMILES	SW480 rereplic	KB-3-1 tox	MCF10A rereplic	KB-V1 cytotox	ELG1 DNA repair
O=C(/C=C/c1ccco1)N1CCCC(c2ccccc2)C1 (stereo not given)	?	i	?	i	1%
CC(C)Oc1ccc(S(=O)(=O)N2CCCCC2)cc1NC(=O)C1=NN(c2ccccc2)C(=O)CC1	·	i	·	i	·
Cc1cc(C)c2c3c(sc2n1)C(c1cccc(F)c1)C(C#N)=C(N)O3 (stereo not given)	18µM*	i	8.2µM*	?	16%
CCN(CC)CCCNc1nc2cc(OC)c(OC)cc2c2nc(-c3cccnc3)nn12	?	i	?	?	-17%
CCc1cc(=O)oc2c3c(cc(OCC(=O)Nc4cccnc4)c12)OC(C)(C)CC3	0%	i	?	16µM*	?
O=S(c1cc(Cl)cc(Cl)c1O)c1cc(Cl)cc(Cl)c1O	0%	?	13µM*	?	·
CC1=C(C#N)C(c2cccnc2)C2=C(CC(c3ccc(Cl)cc3)CC2=O)N1 (stereo not given)	7.3µM*	i	3%	i	-16%
O=C1c2ccccc2NC(c2cc(Br)c3c(c2)OCO3)N1Cc1ccco1 (stereo not given)	·	i	·	i	·
COc1cc(N)c(NC(=O)/C=C/c2nc3cc(OC)c(OC)cc3[nH]2)cc1OC	·	i	·	i	·
CCN(CC(=O)Nc1ccccc1OC)Cc1csc(CC(=O)Nc2ccc(C)cc2)n1	?	i	?	i	9.2µM*
Nc1cccc(/C=C2\C=Cc3ccccc32)c1	·	i	·	i	·
NC(N)=N/N=C/c1ccc(Cl)c(Cl)c1	?	16µM*	?	21µM*	16%
Cc1cccc(NC(=S)N(Cc2cccs2)Cc2cc3cc(C)cc(C)c3[nH]c2=O)c1	-2%	?	10%	21µM*	?
Cc1c(C(=O)NCc2ccco2)sc(=O)n1Cc1ccc(S(C)(=O)=O)cc1	·	i	·	i	·
CCS(=O)(=O)N1CCC(C(=O)Nc2ccccc2OC)CC1	-2%	i	5%	i	-1%
COC(=O)C1=CN(C(C)c2ccccc2)C=C(C(=O)OC)C1c1cc(OC)c(OC)c(OC)c1 (stereo not given)	21µM*	i	?	i	-1%
CC(=O)c1ccc(OCC(O)CN2CCN(S(=O)(=O)c3c(C)c(C)cc(C)c3C)CC2)cc1 (stereo not given)	?	i	?	?	?
CSc1nc2nc3c(cc2c(=O)n1-c1cccc(C)c1)COC(C)(C)C3	-6%	i	6%	i	21µM*
O=C(CSc1ccc(Cl)cc1)Nc1ccc(-c2nc3ccccc3[nH]2)cc1	?	i	21µM*	i	?
C=C1CC2(OC1=O)c1ccccc1CCc1ccccc12	4.1µM*	?	2.9µM*	i	·
COc1ccc(/C=N/NC(=O)COc2ccccc2-c2ccccc2)cc1	0.92µM*	1.2µM*	0.82µM*	0.82µM*	-11%
CCCc1cc(=O)[nH]c(SCc2cc(=O)oc3cc(C)c(C(C)C)cc23)n1	0%	i	?	21µM*	9%
COc1cc(C(=O)Nc2cc(-c3ccccc3)[nH]n2)cc(OC)c1OC	11%	?	27%	18µM*	?
CCc1ccc(-n2c(=O)c3sc4ccccc4c3n(CC(=O)NC3CCCCC3)c2=O)cc1	·	i	·	i	·
[O-][n+]1cccc(CO)c1	-3%	·	-1%	·	·
SMILES	SW480 rereplic	KB-3-1 tox	MCF10A rereplic	KB-V1 cytotox	ELG1 DNA repair
Nc1nonc1-n1nnc(C(=O)N/N=C/c2ccc(Br)cc2)c1CSC1=NCCS1	?	?	?	i	?
COC(=O)c1cc(NC(=O)Cc2ccc(OC)c(OC)c2)cc(C(=O)OC)c1	0%[9.22 µM]	i	?	i	?
Cc1cccc(N2CCN(C(=S)Nc3ccc4nc(N5CCOCC5)cc(C)c4c3)CC2C)c1 (stereo not given)	?	i	12µM*	i	24%
Cc1ccc(C(=O)Nc2cccc(C(F)(F)F)c2)cc1NC(=O)c1c[nH]c2cc(C(F)(F)F)ccc2c1=O	-3%	?	-2%	i	?
COc1ccccc1OCC(=O)NC1CCCCCCC1	3%	?	28%	21µM*	-12%
COCCNC(=O)c1c(N)n(CCCn2ccnc2)c2nc3ccccc3nc12	?	i	12µM*	i	?
Cc1ccc(S(=O)(=O)N(C)c2ccc(OCC(=O)Nc3nc(-c4ccccc4)cs3)cc2)cc1	-4%	i	?	i	?
COc1ccc(Cl)cc1NC(=O)CSc1nnc(C)n2c1cc1occc12	·	i	·	i	·
CC(C)[C@H](NC(=O)c1ccccc1)C(=O)NCCc1ccccc1	-52%	i	-5%	i	3%
O=C(Nc1ccc(Cl)c(Cl)c1)Nc1ccc(N2CCCC2)c(S(=O)(=O)Nc2ccccc2Cl)c1	?	5.2µM*	?	23µM*	?
CCCN1CCN(C(=S)Nc2ccc([N+](=O)[O-])cc2)CC1	-11%	i	18%	21µM*	18%
O=S(=O)(c1ccc(F)cc1)N1CCN(CC(O)COCc2ccccc2)CC1 (stereo not given)	-2%	i	-3%	21µM*	·
CCN(CCCNC(=O)CN(C)S(=O)(=O)c1cccc2nsnc12)c1cccc(C)c1	5%	i	5%	i	?
Cc1ccc(OCC(=O)Nc2ccncc2)cc1	?	i	15%	i	-6%
O=C(Cn1ncc2c3ccccc3n(Cc3ccccc3)c2c1=O)NCc1ccccc1	·	i	·	i	·
CCN1CCN(c2nc3c(c(=O)[nH]c(=O)n3C)n2CCSc2nc3ccccc3s2)CC1	-2%	i	-5%	i	?
Cn1c(Oc2ccc(Cl)cc2)c(C=O)c2ccccc21	-1%[9.22 µM]	21µM*	?	?	12µM*
